{
  "source": "PubChem BioAssay (NCI)",
  "note": "Values joined by “and” are separate entries in the source; they are usually repeats but may differ in a detail not shown here. Equal values may be shown once. About 83,000 compounds went through this panel and 20% of them were active in at least one assay; those are over-represented in the sample as a whole.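 Negative percent growth values reflect cell death: -40 means 40% of the cells present at the start died, and -100 means all died.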 Active and inactive are the calls of the source. Rule for the calls: active = growth percent below 10; inactive = the rest.",
  "data": [
    {"system": "MDA-MB-468 breast", "experiment": "NCI-60 one-dose screen, 48 h (100 = growth as untreated, 0 = no growth, -100 = all killed)", "conditions": "10 µM unless noted", "values": [
      {"smiles": "COc1ccc(-n2nc(C)c3c(Nc4ccc(NC(=O)Nc5ccc(Cl)c(C(F)(F)F)c5)cc4)ncnc32)cc1", "growth": "-19.9% (active)"},
      {"smiles": "O=C1OCC2=C1C(c1ccc(Cl)c(Cl)c1)c1cc3c(cc1N2CCO)OCCO3", "note": "(centres undefined)", "growth": "23.5% (inactive)"},
      {"smiles": "COc1cc2ncnc(NC3CCC(O)CC3)c2cc1OC", "note": "(centres undefined)", "growth": "96.7% (inactive)"},
      {"smiles": "Cc1nn(-c2nc3ccccc3[nH]2)c2c1C(c1ccc3c(c1)OCO3)CC(=O)N2", "note": "(centres undefined)", "growth": "47.7% (inactive)"},
      {"smiles": "Nc1cccc2c(=S)c3ccccc3[nH]c12", "growth": "86.1% (inactive)"},
      {"smiles": "CC(=O)c1c(OCC#N)ccc2c(C)cc(=O)oc12", "growth": "93.2% (inactive)"},
      {"smiles": "CCCCC/C=C/C/C=C/CCCCCCCC1=NC(C)(C)CN1C(C)C", "growth": "-42.8% (active)"},
      {"smiles": "O=C(COc1ccc(Cl)cc1)N1CCN(Cc2ccc3c(c2)OCO3)CC1", "growth": "98.5% (inactive)"},
      {"smiles": "COc1ccc2cc(C(=O)N3CCC([C@@H](C)C(=O)NCc4ccc5c(c4)OCO5)CC3)[nH]c2c1", "growth": "41.1% [50 µM] (inactive)"},
      {"smiles": "COc1ccc(NC(=O)c2cc(NCc3cc(O)ccc3O)ccc2O)cc1", "growth": "88.5% (inactive)"},
      {"smiles": "O/N=C(/c1ccccc1)c1ccc2c3c(cccc13)CC2", "growth": "57.5% (inactive) and 59.8% (inactive)"},
      {"smiles": "CCn1cc(Cc2cc(C(=O)Nc3cc4cc(OC)c(OC)cc4c(C)n3)ccc2Cl)cn1", "growth": "35.5% (inactive)"},
      {"smiles": "CC(C)CCC[C@@H](C)[C@H]1CC[C@H]2[C@@H]3CC=C4c5sc(Nc6cc(C(F)(F)F)cc(C(F)(F)F)c6)nc5CC[C@]4(C)[C@H]3CC[C@]12C", "growth": "105% (inactive)"},
      {"smiles": "CN1CCN(C2CCN(C(=O)Nc3cc(Oc4ccc(NC(=O)C5(C(=O)Nc6ccc(F)cc6)CC5)c(F)c4)ccn3)CC2)CC1", "growth": "-70.7% (active) and 96.6% (inactive)"}
    ]}
  ]
}
